Most compounds without a hit are left out; they make up all but 11% or so of the library.
ALDH1A1 block = ALDH1A1 (human) enzyme inhibition. P00352. Purified ALDH1A1, NADH fluorescence, propionaldehyde substrate. Potency, µM (highest dose often 75.3 µM), hits mostly inhibitors. 220,000 compounds, 7.3% hits. AID 1030
PNC assembly inh = inhibitors of perinucleolar compartment assembly; PC3M PTB-GFP, PNC prevalence imaging, 16 h; stronger effect = lower value; activity change (PNC), negative = inhibition, % at 10 µM; 140,000 compounds, 3.1% hits; AID 2417;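 active means readout at or below -70, meaning at least 70% loss of cells showing the perinucleolar compartment, a nuclear body marking cancer cells; inconclusive means readout between -30 and a set limit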
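Read-out is percentage of cells bearing a perinucleolar compartment, from automated 20x imaging of fixed, Hoechst-stained PC3M PTB-GFP cells. Cells were seeded 4 h, then exposed 16 h to compound (23 nl of library stock) in duplicate plates.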
HPGD block = blocks human HPGD enzyme activity; P15428; purified HPGD, NADH fluorescence kinetic, PGE2 substrate; Potency, µM, usual class: inhibitors; 150,000 compounds, 4.3% hits
Target sequence (P15428 whole entry, looked up): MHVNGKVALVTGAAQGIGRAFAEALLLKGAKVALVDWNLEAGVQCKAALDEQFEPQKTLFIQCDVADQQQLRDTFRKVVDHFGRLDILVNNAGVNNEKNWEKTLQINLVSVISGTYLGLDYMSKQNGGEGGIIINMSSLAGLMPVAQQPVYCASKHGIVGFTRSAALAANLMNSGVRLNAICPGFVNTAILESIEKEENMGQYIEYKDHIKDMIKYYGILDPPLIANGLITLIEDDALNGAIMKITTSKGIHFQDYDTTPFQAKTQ
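NADH formation kinetics: reaction with 30 uM PGE2 and 1 mM NAD+ (final), 20 nM enzyme, Tris-HCl pH 8 with Tween 20, after 15 min compound preincubation at room temperature. Fluorescence change, last versus first of five reads.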
A number is an active result; n = inactive; u = inconclusive; x = not tested or not shown; ! = not confirmed by another sample; [ ] = remark or other dose. Unless noted, the call rests on the fitted dose curve; in most records, active means well fitted inhibition curve with a large enough effect (not every such curve was filed as active); inconclusive means small, poorly fitted or top-dose-only effect, or another doubt; inactive means no such curve, though single readings can be large or run the other way.

SMILES | ALDH1A1 block | PNC assembly inh | HPGD block
O=C(CCc1nnc(-c2ccccc2)o1)NCC1CCN(C2CCCC2)CC1 | n | x | x
O=C1CC(c2cccc(Cl)c2)CC(O)=C1C=NCCCO (centres undefined) | n | n | n
O=C(CSCc1cccc(Br)c1)N=Nc1c(O)[nH]c2ccccc12 | 7.94µM | n | n
O=C(CSc1ccc([N+](=O)[O-])cc1)NCC1CCCCC1 | 28µM | x | x
Cc1ccc(C(=O)N/C(=C\c2ccc(C(C)C)cc2)C(=O)NCCCN2CCOCC2)cc1 | u | n | n
COc1ccccc1NC(=S)NCc1ccccn1 | n | n | n
C=CCNC(=O)c1onc(CCl)c1C(=O)OC | n | n | n
Cc1cc(C)c2cc(CN(CC3CCCO3)S(=O)(=O)c3ccc4c(c3)OCCO4)c(=O)[nH]c2c1 (centres undefined) | u | n | n
Fc1ccc(N2CCN(c3nc(-c4ccco4)cc(C(F)(F)F)n3)CC2)cc1 | n | n | n
N#CCCn1nc(-c2ccc([N+](=O)[O-])cc2)cc1Nc1ccccc1NC(=O)C(F)(F)F | n | n | n
O=C(CCS(=O)(=O)Cc1ccccc1)N1CCN(c2ccccc2)CC1 | u | n | n
CCOc1ccc(S(=O)(=O)Oc2ccc3ccccc3c2)cc1 | n | u | n
CCN1CCCc2cc(CN(CCN3CCOCC3)C(=O)Nc3ccc(C)c(C)c3)ccc21 | 28.2µM | u | n
CCOC(=O)c1ccc(NC(=O)C2CCCO2)cc1 (centres undefined) | n | n | 25µM
O=C(NC1CCCCC1)C(Cc1ccccc1)NS(=O)(=O)c1cccs1 (centres undefined) | u | n | n
CC1CCCN(S(=O)(=O)c2ccc(NC(=O)CN3CCN(C)CC3)cc2)C1 (centres undefined) | u | n | n
Cc1nn(Cc2ccccc2Cl)c(C)c1C(=O)NCCN1C(=O)S/C(=C\c2ccccc2)C1=O | n | n | n
CCOc1ccccc1Nc1cc(C)nc2nc(C)nn12 | n | n | 1.58µM
Cc1nn(CCC(=O)NNC(=S)NCC(C)C)c(C)c1Br | n | -112 | n
COc1ccc(C(=O)CSc2ccc(-c3ccco3)nn2)cc1 | 22.4µM | u | n
CCn1c(COc2cccc3ccccc23)nnc1SCC(N)=O | n | n | n
Cc1ccc(S(=O)(=O)NCC(=O)N(CC(=O)NCC2CCCO2)Cc2ccco2)cc1 (centres undefined) | 17.8µM | x | x
CCOC(=O)C1CCN(C(=O)c2cnn3c(C)cc(C)nc23)CC1 | u | n | u
CN(C)S(=O)(=O)c1ccc(C(=O)Nc2ccc(CCC(=O)N3CCCC3)cc2)cc1 | 22µM | u | 16µM
CCOc1ccc(S(=O)(=O)Nc2ccccc2C(=O)Nc2ccccc2N2CCOCC2)cc1 | 28µM | u | n
SMILES | ALDH1A1 block | PNC assembly inh | HPGD block
CC(=O)NCCNC(=O)c1ccc(CSc2ccc(Cl)cc2)cc1 | n | x | x
CCOc1ccccc1OCC(=O)Nc1ccc(Cl)cc1Cl | n | u | n
CC(C)Cn1c2nc3ccccc3nc2c2c(=O)n(CCN3CCOCC3)cnc21 | u | n | u
CC(/C=N/NC(=S)Nc1cccc(S(=O)(=O)N(C)C)c1)c1ccccc1 (centres undefined) | 7.9µM | n | 35µM
COc1cc(CNCCSc2nnnn2C)cc(Br)c1OCc1ccccc1 | n | x | x
COCCn1c(C)cc(C2=NNC(=Nc3ccccc3F)SC2)c1C | 18µM | n | n
CCOC(=O)c1sc(NC(=O)COC(=O)CNC(=O)C2CCCCC2)c(C(=O)OCC)c1C | n | n | n
Cc1cc[n+](-c2[nH]c(=O)sc2/C=N/N=C(\[O-])CCn2c3ccccc3c3ccccc32)cc1 | n | x | x
O=C(NCc1ccccc1)c1ccc(CS(=O)(=O)Cc2ccccc2F)o1 | 12.6µM | x | x
N#CCCN(C(=O)CSc1nc(-c2ccccc2)cn1N)c1ccc(F)cc1 | n | n | n
COc1ccc2nc(NCCCNC(=O)c3cc(OC)c(OC)c(OC)c3)c(C#N)cc2c1 | u | n | u
CCN1CCN(C(=O)c2cc(-c3cccnc3)nc3ccc(Br)cc23)CC1 | n | -107 | n
CC(C)Cn1c(-c2ccncc2)n[nH]c1=S | n | x | x
Cc1cccc(NS(=O)(=O)c2cc(C(=O)NCCC3=CCCCC3)ccc2Cl)c1 | n | n | n
Cc1ccc(CCNC(=O)C2CCN(C(=O)N(C)C)CC2)cc1 | n | u | n
Cc1ccc(OCC(=O)c2c[nH]c3ccccc23)c([N+](=O)[O-])n1 | n | x | x
COc1ccc(/C(O)=C2\C(=O)C(=O)N(c3cc(C)on3)C2c2cccc(OC)c2OC)cc1C (centres undefined) | n | n | n
Cc1c(C(=O)O)cccc1-n1c(C)cc(/C=N/NC(=O)c2cc3ccccc3o2)c1C | n | n | u
Cc1ccc(Nc2cc(C)nc3ncnn23)c(Cl)c1 | n | n | n
CC1(C)CC(=O)C2=C(C1)OC(N)=C(C#N)C21C(=O)N(Cc2ccccc2Cl)c2ccccc21 (centres undefined) | 2.8µM | n | n
Cc1cc(C#N)c(C)n1-c1cc(S(=O)(=O)N2CCOCC2)ccc1N1CCCC1 | 4.47µM | n | 7.94µM
CCn1c(SCC(=O)N2CCCC2)nnc1-c1ccc(N)cc1 | n | n | n
CC1CCCC(C)N1C(=O)c1cc(F)c(F)cc1Cl (centres undefined) | n | n | n
O=C(CSc1nccn1-c1cccc(Cl)c1)NC1CCCC1 | n | n | 16µM
CCCCSc1nnc([C@H](C)NC(=O)OC(C)(C)C)o1 | 22µM | u | n
SMILES | ALDH1A1 block | PNC assembly inh | HPGD block
CSc1nnc(-c2sc(-c3ccccc3)nc2C)n1C | u | n | u
CC1CC[C@@]2(C(=O)O)CC[C@]3(C)C(=CCC4[C@@]5(C)CCC(O)C(C)(C)C5CC[C@@]43C)C2C1C (some centres undefined) | n | x | n
NC1=NC(=O)CC(C(=O)NCCc2ccccc2)S1 (centres undefined) | 13µM | n | n
CCC1CCCCN1C(=O)Cn1c(=O)n(CCC(=O)NCc2ccco2)c(=O)c2sccc21 (centres undefined) | u | n | n
CCCCc1nc2ccn(CC(=O)N(C)C)c(=O)c2n1Cc1ccc(-c2ccccc2-c2nn[nH]n2)cc1 | n | x | n
Cc1cc(C)c(NC(=O)c2cc(C(=O)O)ccc2C(=O)O)c([N+](=O)[O-])c1 | n | x | x
CCCOc1ccc(C(C)=O)cc1CSc1nc(O)cc(=O)[nH]1 | u | n | n
CN(C)c1oc(-c2ccc(Cl)cc2)nc1S(=O)(=O)c1ccccc1 | n | n | n
O=C(NNC(=O)c1cccc2ccccc12)c1ccc(-c2ccccc2)cc1 | u | n | u
C=C1/C(=C\C=C2/CCC[C@]3(C)C([C@H](C)CCCC(C)(C)O)CC[C@@H]23)C[C@@H](O)C[C@@H]1O (some centres undefined) | n | x | x
COc1ccc(C(=O)C(OC(=O)c2ccccc2)c2ccccc2)cc1 (centres undefined) | n | n | n
CC(=O)N1CCCc2cc(S(=O)(=O)CCC(=O)N3CCN(c4cccc(C)c4)C(C)C3)ccc21 (centres undefined) | 18µM | n | n
CCOC(=O)c1cc(-c2ccccc2)sc1NC(=O)C(C)OC(=O)c1cccnc1OCC (centres undefined) | n | n | u

Bioassay records as filed in PubChem.
